# Source: PubChem BioAssay AID1159580 (chemical genetic matrix, 2015)
# The whole screen tested about 5,500 compounds, of which about 2,000 (36%) were called active. Another 18% or so got no clear call; they are omitted. The list shows a part of the results. Unmarked numbers belong to inactive results. Rule as the data show it: active = normalized growth mostly below about 0.91 (no sharp cut-off); inconclusive = no clear call, values can overlap the other calls; inactive = mostly above about 0.92.
# Experiment: chemical genetic growth profiling, strain panel (AID 1159580);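 also: tested at 20 µM; growth read once vehicle control cultures reached saturation at 30 °C; 1 = growth at the plate median or of vehicle wells; lower values mean less growth of the strain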
# Settings: growth OD
structure (smiles),measurement,setting,value
CC(=O)c1c(O)c(C)c(O)c2c1oc1c(C(C)=O)c(O)c(C)c(O)c12,normalized growth,"S. cerevisiae deletion strains, locus YAL013W, strain DEP1, hits give low values",1
same,normalized growth,"S. cerevisiae deletion strains, locus YBR021W, strain FUR4, hits give low values",0.991
same,normalized growth,"S. cerevisiae deletion strains, locus YBR229C, strain ROT2, hits give low values",0.981
same,normalized growth,"S. cerevisiae deletion strains, locus YCL029C, strain bik1, hits give low values",0.961
same,normalized growth,"S. cerevisiae deletion strains, locus YDL035C, strain GPR1, hits give low values",0.942
same,normalized growth,"S. cerevisiae deletion strains, locus YDL074C, strain BRE1, hits give low values",0.963
same,normalized growth,"S. cerevisiae deletion strains, locus YDL101C, strain DUN1, hits give low values",0.98
same,normalized growth,"S. cerevisiae deletion strains, locus YDL134C, strain PPH21, hits give low values",0.981
same,normalized growth,"S. cerevisiae deletion strains, locus YDL192W, strain arf1, hits give low values",0.934
same,normalized growth,"S. cerevisiae deletion strains, locus YDR101C, strain arx1, hits give low values",0.918 (active)
same,normalized growth,"S. cerevisiae deletion strains, locus YDR150W, strain NUM1, hits give low values",0.988
same,normalized growth,"S. cerevisiae deletion strains, locus YDR162C, strain NBP2, hits give low values",0.979
same,normalized growth,"S. cerevisiae deletion strains, locus YDR318W, strain mcm21, hits give low values",0.934
same,normalized growth,"S. cerevisiae deletion strains, locus YDR388W, hits give low values",0.966
same,normalized growth,"S. cerevisiae deletion strains, locus YDR502C, strain sam2, hits give low values",0.91 (active)
same,normalized growth,"S. cerevisiae deletion strains, locus YEL061C, strain CIN8, hits give low values",0.98
same,normalized growth,"S. cerevisiae deletion strains, locus YER110C, hits give low values",0.976
same,normalized growth,"S. cerevisiae deletion strains, locus YER155C, strain BEM2, hits give low values",0.973
same,normalized growth,"S. cerevisiae deletion strains, locus YER167W, strain BCK2, hits give low values",0.963
same,normalized growth,"S. cerevisiae deletion strains, locus YGL078C, strain dbp3, hits give low values",0.987
same,normalized growth,"S. cerevisiae deletion strains, locus YGL086W, strain mad1, hits give low values",0.993
same,normalized growth,"S. cerevisiae deletion strains, locus YGL248W, strain PDE1, hits give low values",0.973
same,normalized growth,"S. cerevisiae deletion strains, locus YGR078C, strain PAC10, hits give low values",0.943
same,normalized growth,"S. cerevisiae deletion strains, locus YGR135W, strain pre9, hits give low values",0.954
same,normalized growth,"S. cerevisiae deletion strains, locus YGR229C, strain SMI1, hits give low values",0.901
same,normalized growth,"S. cerevisiae deletion strains, locus YGR252W, strain gcn5, hits give low values",0.906
same,normalized growth,"S. cerevisiae deletion strains, locus YHR030C, strain SLT2, hits give low values",0.961
same,normalized growth,"S. cerevisiae deletion strains, locus YHR079C, strain IRE1 (second series), hits give low values",0.953
same,normalized growth,"S. cerevisiae deletion strains, locus YHR094C, strain hxt1, hits give low values",0.978
same,normalized growth,"S. cerevisiae deletion strains, locus YHR129C, strain ARP1, hits give low values",0.975
same,normalized growth,"S. cerevisiae deletion strains, locus YHR200W, strain rpn10, hits give low values",0.938
same,normalized growth,"S. cerevisiae deletion strains, locus YIL066C, strain RNR3, hits give low values",0.924
same,normalized growth,"S. cerevisiae deletion strains, locus YIL073C, strain SPO22, hits give low values",0.942
same,normalized growth,"S. cerevisiae deletion strains, locus YIL125W, strain kgd1, hits give low values",0.983
same,normalized growth,"S. cerevisiae deletion strains, locus YIR030C, strain dcg1, hits give low values",0.952
same,normalized growth,"S. cerevisiae deletion strains, locus YJL095W, strain BCK1, hits give low values",0.909
same,normalized growth,"S. cerevisiae deletion strains, locus YJL134W, strain LCB3, hits give low values",0.977
same,normalized growth,"S. cerevisiae deletion strains, locus YJL168C, strain set2, hits give low values",0.968
same,normalized growth,"S. cerevisiae deletion strains, locus YJL187C, strain SWE1 (second series), hits give low values",0.944
same,normalized growth,"S. cerevisiae deletion strains, locus YJR043C, strain POL32, hits give low values",0.926
same,normalized growth,"S. cerevisiae deletion strains, locus YJR075W, strain HOC1, hits give low values",0.974
same,normalized growth,"S. cerevisiae deletion strains, locus YKL009W, strain mrt4, hits give low values",0.944
same,normalized growth,"S. cerevisiae deletion strains, locus YKL068W, hits give low values",0.995
same,normalized growth,"S. cerevisiae deletion strains, locus YKL085W, strain MDH1 (second series), hits give low values",0.982
same,normalized growth,"S. cerevisiae deletion strains, locus YKL085W, strain MDH1, hits give low values",0.982
same,normalized growth,"S. cerevisiae deletion strains, locus YKL190W, strain CNB1, hits give low values",0.988
same,normalized growth,"S. cerevisiae deletion strains, locus YKR001C, strain vps1, hits give low values",0.638 (active)
same,normalized growth,"S. cerevisiae deletion strains, locus YLR039C, strain RIC1, hits give low values",0.722
same,normalized growth,"S. cerevisiae deletion strains, locus YLR058C, strain SHM2, hits give low values",0.966
same,normalized growth,"S. cerevisiae deletion strains, locus YLR102C, strain apc9, hits give low values",0.979
same,normalized growth,"S. cerevisiae deletion strains, locus YLR262C, strain YPT6, hits give low values",0.827
same,normalized growth,"S. cerevisiae deletion strains, locus YLR268W, strain sec22, hits give low values",0.906
same,normalized growth,"S. cerevisiae deletion strains, locus YLR330W, strain CHS5, hits give low values",0.983
same,normalized growth,"S. cerevisiae deletion strains, locus YLR342W, strain FKS1 (second series), hits give low values",0.882
same,normalized growth,"S. cerevisiae deletion strains, locus YLR371W, strain rom2, hits give low values",0.979
same,normalized growth,"S. cerevisiae deletion strains, locus YLR418C, strain cdc73, hits give low values",0.9
same,normalized growth,"S. cerevisiae deletion strains, locus YML016C, strain PPZ1, hits give low values",0.975
same,normalized growth,"S. cerevisiae deletion strains, locus YML032C, strain rad52, hits give low values",0.891 (active)
same,normalized growth,"S. cerevisiae deletion strains, locus YML124C, strain tub3, hits give low values",0.964
same,normalized growth,"S. cerevisiae deletion strains, locus YMR078C, strain ctf18, hits give low values",0.966
same,normalized growth,"S. cerevisiae deletion strains, locus YMR223W, strain ubp8, hits give low values",0.921
same,normalized growth,"S. cerevisiae deletion strains, locus YMR263W, strain SAP30, hits give low values",0.957
same,normalized growth,"S. cerevisiae deletion strains, locus YMR307W, strain GAS1, hits give low values",0.901
same,normalized growth,"S. cerevisiae deletion strains, locus YNL067W, strain RPL9B, hits give low values",0.961
same,normalized growth,"S. cerevisiae deletion strains, locus YNL128W, strain TEP1, hits give low values",0.972
same,normalized growth,"S. cerevisiae deletion strains, locus YNL153C, strain GIM3, hits give low values",0.986
same,normalized growth,"S. cerevisiae deletion strains, locus YNL233W, strain BNI4, hits give low values",0.943
same,normalized growth,"S. cerevisiae deletion strains, locus YNL250W, strain rad50, hits give low values",0.977
same,normalized growth,"S. cerevisiae deletion strains, locus YNL271C, strain bni1, hits give low values",0.985
same,normalized growth,"S. cerevisiae deletion strains, locus YNL298W, strain CLA4, hits give low values",0.958
same,normalized growth,"S. cerevisiae deletion strains, locus YNL307C, strain MCK1, hits give low values",0.941
same,normalized growth,"S. cerevisiae deletion strains, locus YNL322C, strain KRE1, hits give low values",0.989
same,normalized growth,"S. cerevisiae deletion strains, locus YNR052C, strain pop2, hits give low values",0.852 (active)
same,normalized growth,"S. cerevisiae deletion strains, locus YOL006C, strain TOP1, hits give low values",0.921
same,normalized growth,"S. cerevisiae deletion strains, locus YOL012C, strain htz1",0.749
same,normalized growth,"S. cerevisiae deletion strains, locus YOL147C, strain pex11, hits give low values",0.958
same,normalized growth,"S. cerevisiae deletion strains, locus YOR061W, strain CKA2, hits give low values",0.963
same,normalized growth,"S. cerevisiae deletion strains, locus YOR069W, strain VPS5, hits give low values",0.988
same,normalized growth,"S. cerevisiae deletion strains, locus YOR136W, strain idh2, hits give low values",0.967
same,normalized growth,"S. cerevisiae deletion strains, locus YOR144C, strain elg1, hits give low values",0.971
same,normalized growth,"S. cerevisiae deletion strains, locus YOR184W, strain ser1, hits give low values",0.88
same,normalized growth,"S. cerevisiae deletion strains, locus YOR316C, strain cot1, hits give low values",0.972
same,normalized growth,"S. cerevisiae deletion strains, locus YPL055C, strain LGE1, hits give low values",0.95
same,normalized growth,"S. cerevisiae deletion strains, locus YPL241C, strain CIN2, hits give low values",0.962
same,normalized growth,"S. cerevisiae deletion strains, locus YPR119W, strain clb2, hits give low values",0.971
same,normalized growth,"S. cerevisiae deletion strains, locus YPR141C, strain kar3, hits give low values",0.985
same,normalized growth,"S. cerevisiae deletion strains, locus YPR163C, strain tif3, hits give low values",0.98
same,normalized growth,"S. cerevisiae deletion strains, locus YPR167C, strain met16, hits give low values",0.974
same,normalized growth,"S. cerevisiae deletion strains, strain wtn01, hits give low values",0.932
same,normalized growth,"S. cerevisiae strains, strain wild type, hits give low values",0.954
